We go through 40 molecules from PubChem BioAssay (Tox21).

Where “and” joins values, the source holds several entries; their conditions need not be identical. Identical values can stand only once. Inconclusive results are not listed. Unmarked numbers belong to inactive results. Calls of active or inactive are those of the source. Calls follow the shape of the dose curve; as a rule, active = well fitted cell-killing curve with a large enough effect in the repeat runs; inconclusive = weak or mixed curves, or effect the other way; inactive = flat fitted curve, though single readings scatter.
% is scaled to controls: 0 for no effect and ±100 for the full control effect; potency is read from the fitted curve at half-maximal effect.

A short description of the assay: qHTS assay to identify small molecule antagonists of the androgen receptor (AR) signaling pathway using the MDA cell line - cell viability counter screen (AID 743041; also: nearly all actives have a fitted effect of over 45% in size). The settings on record: MDA-kb2 viability, CellTiter-Fluor, 16 h, cells co-treated with R1881 androgen agonist; series mostly up to 70.3 µM; viability change, negative = cytotoxic: at the top concentration. An excerpt: National Center for Advancing Translational Sciences [NCATS]
NIH Chemical Genomics Center [NCGC]
U.S. Environmental Protection Agency [EPA]
National Institutes of Environmental Health Sciences [NIEHS]
National Toxicology Program [NTP]
U.S. Food and Drug Administration [FDA]
Androgen receptor (AR), a nuclear hormone receptor, plays a critical role in AR-dependent prostate cancer and other androgen related diseases. Endocrine disrupting chemicals (EDCs) and their interactions with steroid hormone receptors like AR may cause disruption of normal endocrine function as well as interfere with metabolic homeostasis, reproduction, developmental and behavioral functions. To identify the compounds that inhibit AR signaling, MDA-kb2 AR-luc cell line (from ATCC, deposited by Wilson et al.) was used to screen the Tox21 10K compound library. MDA-kb2 AR-luc cell line is human breast carcinoma cell line that was stably transfected with a luciferase reporter gene under control of the MMTV promoter containing response elements for both androgen receptor (AR) and glucocorticoid receptor (GR). The cytotoxicity of the Tox21 compound library against the MDA-kb2 AR-luc cell line was tested in parallel by measuring the cell viability using CellTiter-Fluor assay (Promega, Madison, WI) in the same wells.
Tox21 Assay Protocol Summary:
MDA-kb2 AR-luc cells were dispensed at 3,000 cells/4 uL/well of culture medium into white wall/solid-bottom 1536-well plates using a Multidrop Combi (ThermoFisher Scientific, Waltham, MA) dispenser. After the assay plates were incubated at a 37C and 0% CO2 for 5 hr, 23 nL of compounds dissolved in DMSO, positive controls or DMSO only was transferred to the assay plate by a Pintool station (Kalypsys, San Diego, CA), followed by addition of 1 uL of agonist (R1881) in culture medium using a Bioraptr Flying Reagent Dispenser (FRD) workstation (Beckman Coulter, Indianapolis, IN, USA). The plates were incubated at a 37C and 0% CO2 for 16 h. After 15.5 h incubation, 1uL of CellTiter-Fluor reagent (Promega) was added using a Bioraptr FRD to each plate for measuring cytotoxicity. The fluorescence intensity was quantified on a ViewLux plate reader (PerkinElmer, Shelton, CT) following 30 min incubation at 37C and 0% CO2.
With `Oc1ccc2c(c1)-c1ccccc1C2`, the “viability change, negative = cytotoxic” value is 0.255%.

In the case of `CCC(C)(C)C1CCCCC1OC(C)=O` (stereo not given), the “viability change, negative = cytotoxic” value was 8.56%.

Turning to `CSc1cnc(C)cn1`, the “viability change, negative = cytotoxic” value is 4.53% [at 95 µM].

As for `COc1cc(-c2ccc(N=C=O)c(OC)c2)ccc1N=C=O`, the “viability change, negative = cytotoxic” value was -6.28%.

In the case of `C[n+]1cc2c3c(ccc2c2ccc4cc5c(cc4c21)OCO5)OCO3`, the Potency is 26.6 µM (active).

As for `CN1CCN(CCC(=O)N2c3ccccc3Sc3ccc(C(F)(F)F)cc32)CC1`, the “viability change, negative = cytotoxic” value is -7.79%.

In the case of `Clc1ccc2cc3ccccc3cc2c1`, the “viability change, negative = cytotoxic” value is 9.02%.

Turning to `C[n+]1ccn(Cc2ccccc2)c1`, the “viability change, negative = cytotoxic” value was 17%.

In the case of `Cc1cc(CCN2CCN(c3nsc4ccccc34)CC2)cc2c1NC(=O)CC2(C)C`, the Potency was 48.6 µM (active).

On to `CC(C)(C)C(=O)OCOC(=O)[C@@H]1N2C(=O)[C@@H](NC(=O)[C@H](N)c3ccccc3)[C@H]2SC1(C)C`, for which the “viability change, negative = cytotoxic” value was 1.32% [at 32.5 µM].

Consider `COc1cc(/C=C/C(=O)O[C@H]2CC[C@]34C[C@]35CC[C@]3(C)[C@@H]([C@H](C)CCC=C(C)C)CC[C@@]3(C)[C@@H]5CC[C@H]4C2(C)C)ccc1O`, for which the Potency entry is “inactive”.

As for `CCCCCCCC/C=C/CCCCCCCC1=NCCN1CCO`, the “viability change, negative = cytotoxic” value was -7.98%.

Consider `Fc1ccc([C@@H]2CCNC[C@H]2COc2ccc3c(c2)OCO3)cc1`, for which the Potency was 18.8 µM (active).

With `CN(C)C(=O)C1(N2CCCCC2)CCN(CC[C@@]2(c3ccc(Cl)c(Cl)c3)CN(C(=O)c3ccccc3)CCO2)CC1`, the Potency is 50.9 µM (active).

On to `CNC(=O)c1ccccc1`, for which the “viability change, negative = cytotoxic” value is -1.85%.

Turning to `Cc1cc(O)c(C(C)(C)C)cc1C(C)(C)C`, the Potency is 43.3 µM (active).

Turning to `CCCCCCCC[N+](CCCCCCCC)(CCCCCCCC)CCCCCCCC`, the Potency is 4.32 µM (active).

Consider `NC(=O)CC[C@@H]1NC(=O)[C@H](Cc2ccccc2)NC(=O)[C@H](Cc2ccc(O)cc2)NC(=O)CCSSC[C@@H](C(=O)N2CCC[C@H]2C(=O)N[C@@H](CCCN=C(N)N)C(=O)NCC(N)=O)NC(=O)[C@H](CC(N)=O)NC1=O`, for which the Potency entry is “inactive”.

As to `Cc1cc(O)c2ccccc2c1O`, the “viability change, negative = cytotoxic” value was 0.0745%.

Consider `Nc1ccc(N)c2ccccc12`, for which the Potency was 43.2 µM (active).

Consider `C=C(C)C(=O)OCC(O)COc1ccc(C(C)(C)c2ccc(OCC(O)COC(=O)C(=C)C)cc2)cc1` (stereo not given), for which the Potency was 21.7 µM (active).

With `CC(C)C(C)(C)C(C)(C)C(C)(C)S`, the “viability change, negative = cytotoxic” value is 25%.

As for `CCCCN1C(=O)[C@@H]([C@H](O)C2CCCCC2)NC(=O)C12CCN(Cc1ccc(Oc3ccc(C(=O)O)cc3)cc1)CC2`, the “viability change, negative = cytotoxic” value is -19.6%.

`CCCCCCCC/C=C\CCCCCCCCOCCO`: the Potency is 14.1 µM (active).

For the molecule `CCCCCCCCCCCCCCCC(=O)OC[C@H](O)[C@H]1OC(=O)C(O)=C1O`, the Potency entry is “inactive”.

Take `CCc1cc(SCc2sc(-c3ccc(C(F)(F)F)cc3)nc2CN2CCN(c3ccc(OC)cc3)CC2)ccc1OCC(=O)O`: the “viability change, negative = cytotoxic” value is -2.78%.

In the case of `CCCCCCCCOC(=O)c1ccc(O)cc1`, the Potency entry is “inactive”.

For the molecule `Cc1ccc(O)c2ncccc12`, the Potency was 18.8 µM (active).

Take `C=CC(=O)OCCn1c(=O)n(CCOC(=O)C=C)c(=O)n(CCOC(=O)C=C)c1=O`: the Potency was 30.6 µM (active).

As to `CC(C)CCCCCCCCCCCCCCC(=O)O`, the “viability change, negative = cytotoxic” value was -1.19%.

With `CC(C)(C)c1ccc(C(=O)CCCN2CCC(OC(c3ccccc3)c3ccccc3)CC2)cc1`, the “viability change, negative = cytotoxic” value is -6.93%.

As for `C[C@]12CCC(=O)C=C1CC[C@@H]1[C@@H]2[C@@H](O)C[C@@]2(C)[C@H]1CC[C@]2(O)C(=O)COC(=O)CCC(=O)O`, the “viability change, negative = cytotoxic” value is -9.85%.

For the molecule `CCCCCCCCCCC=O`, the “viability change, negative = cytotoxic” value was 5.32% [at 95 µM].

Turning to `CCc1oc2ccccc2c1C(=O)c1cc(Br)c(O)c(Br)c1`, the “viability change, negative = cytotoxic” value was -1.6%.

Consider `CCCCCCCC[P+](CCCCCCCC)(CCCCCCCC)CCCCCCCC`, for which the Potency was 6.08 µM (active).

With `CCCCCOC(=O)CCCC`, the “viability change, negative = cytotoxic” value is 9.43%.

On to `COc1ccc(-c2ccc3cc(C(=O)O)ccc3c2)cc1C12CC3CC(CC(C3)C1)C2`, for which the “viability change, negative = cytotoxic” value is 1.35%.

For the molecule `O=[N+]([O-])c1ccccc1Nc1ccccc1`, the “viability change, negative = cytotoxic” value is 0.0114%.

As for `O=C(Nc1cccc(C(F)(F)F)c1)c1cc(Br)cc(Br)c1O`, the Potency is 11.9 µM (active) and 10.9 µM (active).

With `C=C(C)C(=O)OCC[N+](C)(C)C`, the “viability change, negative = cytotoxic” value is -8.56%.
